# Assay outcomes deposited in PubChem by several laboratories.
# The list is not random: actives were taken first. Their share in the collection is about 4.8%.
# Hsp70 act: Hsp70 transcriptional activators, primary screen, cell-based, HeLa, Hsp70 promoter luciferase, luminescence, 10 µM; AID 1203, 2008; activation, % at 10 µM; actives 0.04% (n = 200,000); HeLa Hsp70 promoter luciferase reporter; scaled: vehicle 0, proteasome-inhibitor control 100%;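 active = activation above the mean across all tested compounds plus 3 SD, cutoff set per campaign, cut at about 5.5% in these data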;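 note: 100% = MG132 at 30 µM as the positive control and 0% = DMSO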
# APP 5'UTR act: activators of APP 5'UTR luciferase reporter, primary screen, SH-SY5Y cells; SH-SY5Y APP 5'UTR luciferase reporter, luminescence; zero percent = DMSO vehicle wells; activation, % at 2 µM; actives 1% (n = 190,000);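 active = activation above a set limit, based on mean plus 3 SD of controls, cut at about 140% in these data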
# APP transl inh: inhibitors of APP translation via 5'UTR reporter, primary screen, APP 5'UTR luciferase, SH-SY5Y cells; SH-SY5Y APP 5'UTR-luciferase reporter, luminescence; AID 1285, 2008; inhibition, % at 2 µM; actives 0.82% (n = 190,000);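 active = inhibition above a set limit, derived from the sample mean plus 3 SD, cut at about 45% in these data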
# NF-kB expr up: activators of NF-kB expression in neurons, primary screen, cell-based, HTS; human neuronal cells, NF-kB reporter expression; stronger effect = higher value; fold change at 12.5 µM; actives 1.6% (n = 190,000); AID 1239, 2008; in the data active = fold change above about 3.3
# STAT1 act: STAT1 signaling activators, primary screen, cell-based, HTS, luciferase reporter; NIH 3T3 STAT1-luciferase reporter, IFN-gamma, luminescence; 100% = IFN-gamma alone, no compound; activation (% of control), % at 5.5 µM; actives 2.6% (n = 200,000); AID 932, 2007;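 active = activation above the screen-wide mean activation plus 3 SD, cut at about 130% in these data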;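 note: raw ratio to IFN-gamma control signal so 100% means no change and 0% no light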
# Wee1 degr inh: Wee1 degradation inhibitors, primary screen, cell-based, HeLa, Wee1K328M-luciferase, luminescence | actives 1.2% (n = 220,000) | Wee1-like protein kinase (Homo sapiens), P30291 | HeLa Luc-Wee1K328M stability; 100% = proteasome inhibitor MG132 effect | reporter increase, % at 5 µM;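 active = activation above the mean of all tested compounds plus 3 SD, set per screening run, cut at about 8.8% in these data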;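 note: cells exposed to compound for 20 h before luminescence read; 0% = DMSO alone and 100% = MG132 at 30 µM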
# Target sequence (P30291 whole entry K328M): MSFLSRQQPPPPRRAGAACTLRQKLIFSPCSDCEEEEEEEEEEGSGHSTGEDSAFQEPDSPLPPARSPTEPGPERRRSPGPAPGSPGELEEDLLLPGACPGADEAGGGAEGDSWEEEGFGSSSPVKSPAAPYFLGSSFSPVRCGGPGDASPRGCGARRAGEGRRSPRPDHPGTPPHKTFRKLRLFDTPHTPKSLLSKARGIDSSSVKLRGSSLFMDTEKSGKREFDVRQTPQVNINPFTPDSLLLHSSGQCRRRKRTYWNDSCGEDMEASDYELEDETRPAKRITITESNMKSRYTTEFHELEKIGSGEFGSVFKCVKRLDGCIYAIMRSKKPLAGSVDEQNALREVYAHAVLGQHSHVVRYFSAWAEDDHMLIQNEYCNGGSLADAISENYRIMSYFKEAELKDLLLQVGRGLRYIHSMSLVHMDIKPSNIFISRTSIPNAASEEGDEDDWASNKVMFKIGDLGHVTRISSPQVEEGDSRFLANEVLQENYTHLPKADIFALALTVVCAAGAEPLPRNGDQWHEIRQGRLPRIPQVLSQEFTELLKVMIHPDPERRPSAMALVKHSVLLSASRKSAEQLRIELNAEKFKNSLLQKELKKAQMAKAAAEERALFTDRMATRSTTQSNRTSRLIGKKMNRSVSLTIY
# * = called active by the depositor; / = no result shown.
SMILES,Hsp70 act,APP 5'UTR act,APP transl inh,NF-kB expr up,STAT1 act,Wee1 degr inh
CCCCNC(=O)c1ccccc1Cl,-0.3,-11.0,11.0,0.98,101.1,-1.9
O=C(Nc1ccccn1)C(=O)Nc1ccccn1,/,/,/,/,/,4.5
Cc1ccc(S(=O)(=O)N2CCN(C3CC(=O)N(CCc4ccccc4)C3=O)CC2)cc1C (configuration not stated),-0.3,-24.5,24.5,1,98.3,9.9*
O=C(NCc1cccs1)c1cc(S(=O)(=O)N2CCCCC2)ccc1Cl,-0.3,-10.7,10.7,1.11,98.8,-2.4
COc1ccc(OC)c(Nc2cc(-c3ccccc3)nc(N)n2)c1,0.3,-94.2,94.2*,2.78,95.0,0.2
CC(=O)Nc1cc(C(=O)OCC(=O)c2ccccc2)ccc1C,-0.2,50.0,-50.0,1.19,136.4*,1.6
COc1ccc(C(=O)/C=C/c2ccc(O)cc2)c(O)c1CC=C(C)C,-0.2,-0.9,0.9,5*,99.3,1.6
Cc1ccc2nc(SCC(=O)N/N=C/c3ccco3)cc(C)c2c1,-0.3,21.4,-21.4,0.63,90.8,1.9
Cc1ccc(C(=O)NC(=S)N2CCN(C)CC2)cc1,-0.2,-51.6,51.6*,1.22,103.5,0.7
Cc1ccc(NC(=O)c2c(C)noc2C)cc1,-0.4,/,/,1.31,101.4,-1.7
c1ccc(Nc2ccnc(Nc3ccccc3)n2)cc1,/,/,/,/,/,4.1
COc1cc(C2NC(=O)NC(O)(C(F)(F)F)C2C(=O)c2cccs2)ccc1O (configuration not stated),0.1,42.4,-42.4,2.15,109.5,2.6
CCCCCCOc1ccc(C(=O)O)cc1,/,/,/,/,/,-1.1
O=C1CC(C(=O)O)c2ccccc2N1 (configuration not stated),-0.3,-4.7,4.7,1.38,100.5,-1.7
Brc1ccccc1-n1nnc(-c2nccs2)n1,0.1,126.7,-126.7,3.86*,133.4*,5.7
CN1CCN(C(=S)NC(=O)c2ccc(-c3ccccc3)cc2)CC1,0.1,-4.1,4.1,0.99,106.5,-3.2
COCCCN(C(C)=O)c1nc(-c2ccccc2)cs1,-0.2,9.9,-9.9,1.58,138.0*,-1.9
COC(=O)c1ccc(-c2nc3cc(Cl)c(N)cc3s2)cc1,0.2,141.7*,-141.7,1.56,145.7*,-0.9
CCOC(=O)C(NC(=O)NCc1ccccc1OC)(OCC)C(F)(F)F (configuration not stated),-0.3,-11.5,11.5,1.04,106.3,-0.4
N#CC(C#N)=Cc1ccc(-c2ccc(S(=O)(=O)N=C(N)N)cc2)o1,-0.4,-12.5,12.5,0.89,91.5,-4.3
Cc1ccc(CN(CC2CCCO2)C(=O)CN2C(=O)C(C(C)C)Oc3ccccc32)o1 (configuration not stated),-0.3,10.1,-10.1,0.66,98.2,-2.8
CS(=O)(=O)c1ccc2nc(NC(=O)c3ccco3)sc2c1,0.2,63.9,-63.9,2.29,130.6*,6.9
O=C(CSc1nnc(-c2ccccc2Cl)o1)Nc1ccc2c(c1)OCCO2,0.0,140.9*,-140.9,2.23,98.2,2.8
Cn1c(N)c(C(=O)COC(=O)CCc2ccccc2)c(=O)n(C)c1=O,0.1,-4.0,4.0,1.17,96.4,1.6
COc1ccc(CCC(=O)N2CCN(C3CCCCC3)CC2)cc1,-0.3,-4.9,4.9,0.87,101.0,2.8
SMILES,Hsp70 act,APP 5'UTR act,APP transl inh,NF-kB expr up,STAT1 act,Wee1 degr inh
O=C(NC(=S)Nc1nc2ccc(F)cc2s1)c1ccco1,-0.1,106.7,-106.7,0.84,130.3*,-0.6
Cc1cc(C)nc(Nc2n[nH]c(-c3ccc(C(C)(C)C)cc3)n2)n1,-0.4,55.6,-55.6,1.34,114.6,-3.4
O=C(Nc1cccc(NC(=O)c2cccs2)c1)c1ccco1,0.1,-4.2,4.2,1.01,100.0,0.4
COc1ccc(N/C=C/C(=O)c2ccc(Cl)cc2)cc1,0.3,151.8*,-151.8,1.04,139.5*,8.0
CN1CCN(/C=N/c2sc3c(c2C#N)CCCCC3)CC1,1.1,95.0,-95.0,2.68,145.5*,7.6
CCOc1ccc(C(=O)Nc2cc(C)on2)cc1,-0.1,108.6,-108.6,3.59*,103.7,5.0
CCOC(=O)N1CCC(NC(=O)CSc2cc(=O)n(C)c3ccccc23)CC1,0.0,1.3,-1.3,1.12,95.3,-0.9
O=C(NCCCNCc1ccccc1)c1ccccn1,-0.1,14.2,-14.2,1.06,99.2,3.6
CC1CCC/C(=C\Nc2ccc(C(=O)O)c(O)c2)C1=O (configuration not stated),/,/,/,/,/,-0.4
Cc1nn(-c2ccc(F)cc2)c(Cl)c1/C=N/NC(=O)c1ccc(O)cc1,-0.1,11.6,-11.6,0.58,92.0,1.5
O=C(N/N=C/C(Br)=C/c1ccccc1)c1n[nH]c2c1CCC2,0.5,/,/,7.95*,146.3*,1.5
O=C(N=Nc1c(O)n(Cc2ccccc2)c2ccccc12)c1cc2ccccc2cc1O,-0.2,121.5,-121.5,1.34,110.1,-2.3
COc1ccc(Nc2nc3cc(C)ccc3cc2C#N)c(OC)c1,-0.3,-92.1,92.1*,0.99,94.6,-1.5
CC(C)Cn1c(/C=C/c2ccccc2)nc2ccccc21,-0.2,48.9,-48.9,2.1,135.6*,-1.1
Cc1c(N/N=C(\C#N)C(=O)c2ccccc2)c(=O)n(-c2ccccc2)n1C,-0.3,-76.9,76.9*,1.78,92.3,3.3
COc1ccc(CNC(=O)CSc2nc3c(c(=O)n(C)c(=O)n3C)n2C)cc1,-0.5,4.0,-4.0,/,95.0,2.2
OC(COc1ccc2c(c1)CCC2)Cn1cnc2ccccc21 (configuration not stated),0.5,-2.1,2.1,1.43,109.1,0.3
O=C(Nc1ccccc1)Nc1nnc(-c2cccs2)s1,-0.3,91.6,-91.6,1.38,118.4,-0.5
COc1c(C)cccc1C(=O)Nc1ccc(CN2CCOCC2)cc1,-0.2,118.2,-118.2,1.71,129.8*,0.6
O=C(Nc1nc(-c2cccc([N+](=O)[O-])c2)cs1)C(c1ccccc1)c1ccccc1,-0.1,8.8,-8.8,0.57,101.8,-0.6
Cc1ccc(C)c(S(=O)(=O)N2C(=S)NC(=O)C2CC(C)C)c1 (configuration not stated),0.4,-76.9,76.9*,0.93,100.8,-1.1
O=C(CSc1cccc(C(F)(F)F)c1)NCc1ccccc1,-0.5,-7.0,7.0,0.97,94.9,1.7
CC(Oc1cccc(Cl)c1)C(=O)Nc1ccncc1 (configuration not stated),-0.2,3.6,-3.5,0.88,94.9,-3.7
